# Screens from PubChem BioAssay.
# DT40 TDP1 no CPT: qHTS for Inhibitors of human tyrosyl-DNA phosphodiesterase 1 (TDP1): qHTS in cells in absence of CPT. DT40 Tdp1-/- hTDP1 cells, no CPT, ATP luminescence, 48 h. Potency, µM (top dose mostly 46.2 µM), for inactives: at the top dose activity change, negative = growth inhibition, actives largely listed as inhibitors. 420,000 compounds, 15% hits; further: potency means the concentration at half of the fitted maximal effect; nearly all actives have a fitted effect of over 55% in size
#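 Chicken DT40 Tdp1-/- cells stably complemented with human TDP1 were seeded at 400 cells/well with DMSO in place of 20 nM camptothecin. After compound pinning, cells grew at least 48 hr at 37 °C; viability read by CellTiter-Glo luminescence.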
# IL1B secr inh: inflammasome signaling inhibition, IL-1 beta readout; THP-1 LPS/ATP IL-1B secretion, AlphaLISA, 16 h; hits give low values; activity change, % at 57.5 µM; 360,000 compounds, 4.7% hits; in the data active means activity change below about -50%; inconclusive means mostly about -30% to -49%
#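 Secreted IL-1B measured by AlphaLISA bead assay after 16 h compound exposure of THP-1 cells; compounds (final up to 57.5 uM) added 1 h before LPS (250 ng/mL) and ATP (1.25 mM) stimulation; lower signal means less secretion.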
# HT1080 IDH1KD tx: HT-1080 IDH1 knockdown cell toxicity (counter line); HT-1080 IDH1 knockdown viability, ATP luminescence, 48 h; Potency, µM (doses to about 46.1 µM), for the others: at the top dose activity, negative = toxicity, most hits filed as cytotoxic; 360,000 compounds, 2% hits; AID 686971;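 further: potency means the concentration at half of the fitted maximal effect; 0% = DMSO wells and -100% = cell-free medium wells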
#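 In this qHTS, HT-1080 cells depleted of IDH1 are exposed for 48 h at 37 °C to compound titrations. Toxicity is scored from CellTiter-Glo luminescence, with DMSO as full viability and medium alone as none.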
# DT40 TDP1 CPT: growth inhibition of DT40 Tdp1-/-;hTDP1 cells with camptothecin (screen for TDP1 inhibitors) | chicken DT40 Tdp1-/-;hTDP1 cells + 20 nM CPT, ATP luminescence, 48 h | Potency, µM (series often up to 46.2 µM), for inactives: at the top dose activity change, negative = growth inhibition, hits mostly inhibitors | 420,000 compounds, 12% hits; further: potency means the concentration at half of the fitted maximal effect; nearly all actives have a fitted effect of over 55% in size
#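 Chicken DT40 Tdp1-/- cells complemented with human TDP1, 400 cells/well, exposed to compounds plus 20 nM camptothecin for at least 48 h at 37 C; viability read as ATP content by CellTiter-Glo luminescence.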
# 12-LOX inh: ALOX12 (human) lipoxygenase inhibition | purified 12hLO, xylenol orange hydroperoxide absorbance | Potency, µM (doses to about 108 µM), inactives show at the highest dose activity change, negative = inhibition, actives largely listed as inhibitors | 580,000 compounds, 1.1% hits | P18054; further: potency means the concentration at half of the fitted maximal effect
# Target sequence (P18054 whole entry, looked up): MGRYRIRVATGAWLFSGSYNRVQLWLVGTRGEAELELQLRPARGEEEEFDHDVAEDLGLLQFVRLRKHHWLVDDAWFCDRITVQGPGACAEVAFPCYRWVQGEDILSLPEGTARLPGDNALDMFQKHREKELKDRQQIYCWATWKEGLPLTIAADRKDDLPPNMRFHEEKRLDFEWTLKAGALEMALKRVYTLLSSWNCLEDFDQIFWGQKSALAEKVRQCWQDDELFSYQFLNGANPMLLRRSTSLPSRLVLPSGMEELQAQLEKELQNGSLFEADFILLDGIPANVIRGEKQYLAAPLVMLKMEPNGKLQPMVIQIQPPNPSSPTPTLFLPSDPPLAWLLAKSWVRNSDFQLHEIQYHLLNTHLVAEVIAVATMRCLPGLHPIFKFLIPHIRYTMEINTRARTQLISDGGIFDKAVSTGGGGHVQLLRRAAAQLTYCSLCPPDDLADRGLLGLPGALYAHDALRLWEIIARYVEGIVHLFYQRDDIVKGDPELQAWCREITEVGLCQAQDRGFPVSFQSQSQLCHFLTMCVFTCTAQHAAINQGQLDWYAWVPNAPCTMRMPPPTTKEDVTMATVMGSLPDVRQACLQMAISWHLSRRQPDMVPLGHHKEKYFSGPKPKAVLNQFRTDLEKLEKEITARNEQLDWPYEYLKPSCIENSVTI
#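 Hydroperoxide product was detected by ferrous iron/xylenol orange as the 573 to 405 nm absorbance ratio. Arachidonic acid at 40 uM (final) was turned over for 30 min at room temperature by 150 nM human 12hLO, pH 7.0 Hepes buffer, after 15 min compound preincubation.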
# HT1080NT lethal: kills 2HG-producing HT-1080-NT fibrosarcoma cells; HT-1080-NT fibrosarcoma viability, CellTiter-Glo ATP luminescence, 48 h; Potency, µM (top dose mostly 46.1 µM), without a hit: at the top dose activity, negative = less viability, most hits filed as cytotoxic; 360,000 compounds, 1.6% hits;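 further: NT is the 2HG producing partner of a matched IDH1 knockdown line; potency means the concentration at half of the fitted maximal effect; 0% = DMSO-treated cells and -100% = media-only wells without cells; nearly all actives have a fitted effect of over 55% in size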
#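 Fibrosarcoma NT cells, 750 per well in 5% FBS RPMI, were exposed to compound for 48 hours. Viability: CellTiter-Glo luminescence.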
# Active calls of the source: *; ? = inconclusive; nt = no result shown; [ ] = dose if it differs, or a comment. Shown is part of a subset that was picked to be rich in hits. Unless noted, the call rests on the fitted dose curve; in most records, active means well fitted curve in the direction sought with a large enough effect; inconclusive means small, poorly fitted or top-dose-only effect, or another doubt; inactive means no such curve, though single readings can be large; an effect the other way counts as inactive or inconclusive. Unless noted, on the % scale 0 is the no-effect control and ±100 the full control effect.
SMILES,DT40 TDP1 no CPT,IL1B secr inh,HT1080 IDH1KD tx,DT40 TDP1 CPT,12-LOX inh,HT1080NT lethal
COC(=O)c1ccc2nc(-c3ccc(C#N)cc3)c(Cc3ccsc3)n2c1,23µM*,-6,-19%,?,?,-6%
COc1ccc(-c2nc(C)c(C(C)=O)n2O)cc1,?,?,-17%,-23%,-8%,-14%
CC(Sc1nn(-c2ccc(F)cc2)c(=S)s1)C(=O)c1c(N)n(C)c(=O)n(C)c1=O (stereo unspecified),13µM*,-6,-17%,?,-13%,-18%
CC(C)Sc1nc(N2CCCCC2)c2c(c1C#N)CCCC2,nt,nt,nt,nt,29%,nt
CCCNC(=O)Nc1ccc(OC2CCN(C(=O)CC)C2)nc1 (stereo unspecified),nt,nt,nt,nt,35%,nt
c1ccc(COc2ccc(OCCCCN3CCCCC3)cc2)cc1,21µM*,-58*,-21%,29µM*,?,?
CCCn1c(C)cc(C(=O)CN2C(=O)NC3(CCCCCC3)C2=O)c1C,6.5µM*,31,1%,10µM*,-3%,0%
CCCCc1cc(=O)oc2cc(C)c3c(C)coc3c12,?,nt,nt,15µM*,-29%,nt
Cn1c(C(=O)N2CCCC(C(=O)NCCCc3ccccc3)C2)cc2sccc21 (stereo unspecified),10µM*,-10,-17%,18µM*,8%,-22%
CC1CCN(Cc2nnnn2CCCC(=O)N(C)C(C)c2ccccn2)CC1 (stereo unspecified),26%,12,22%,-9%,3%,-1%
C/C(=N\N=C(N)N)c1cccc([N+](=O)[O-])c1,13µM*,-6,-3%,?,?,0%
CCCCCn1c(N2CCOCC2)nc2c1c(=O)[nH]c(=O)n2C,nt,nt,nt,nt,16%,nt
O[C@H]1[C@H](NCc2ccncc2)[C@H]2CO[C@H](O2)[C@@H]1N1CCN(c2ccccc2)CC1,nt,nt,nt,nt,109%[176 µM],nt
COc1ccc(NC(=O)CN(C)C(=O)c2cccc(S(=O)(=O)N3CCN(C)CC3)c2)cc1,-14%,14,-1%,-3%,-21%,1%
COc1ccc(NC(=O)Nc2cccc([N+](=O)[O-])c2)cc1Cl,9.2µM*,-84*,-5%,18µM*,-6%,-1%
CN(c1ccccc1)S(=O)(=O)c1cccc(C(=O)NCC(c2cccs2)N2CCOCC2)c1 (stereo unspecified),16µM*,15,0%,?,2%,-3%
COC(=O)CCC(C)C1CCC2C3CCC4CC(O)CCC4(C)C3=CC(=O)C12C (stereo unspecified),?,-53*,-2%,?,8%,19%
CCOC(=O)c1cc(-c2ccccc2)n(CCC(=O)O)c1C,-21%,4,0%,-26%,18%,-3%
Oc1cc(-c2ccccc2)c2ccccc2c1,?,-113*,?,18µM*,?,?
Cc1ccc(-c2csc3nc(C)n(N)c(=O)c23)o1,-23%,12,1%,-5%,0%,-3%
C=CCOC(=O)C(=O)/C=C/c1csc2ccccc12,?,53,-1%,-18%,?,-3%
Fc1ccc(NC(=S)Nc2cccnc2)c(Cl)c1,-6%,34,15%,10%,?,23%
Cc1ccc(NC(=O)C(=O)NCCN2CCN(C(=O)C(c3ccccc3)c3ccccc3)CC2)cc1,18µM*,?,14%,18µM*,0%,2%
CN(C)S(=O)(=O)c1ccc2[nH]cc(/C=C/c3nc4ccccc4c(=O)n3-c3ccccc3)c2c1,5.2µM*,12,?,5.8µM*,-7%,?
COC(=O)/C(C#N)=C/c1c(N2CCN(c3cccc(Cl)c3)CC2)nc2c(C)cccn2c1=O,?,50,5%,?,3%,0%
SMILES,DT40 TDP1 no CPT,IL1B secr inh,HT1080 IDH1KD tx,DT40 TDP1 CPT,12-LOX inh,HT1080NT lethal
COc1ccc(-n2cc(CNCCCn3ccnc3)c(-c3cccc(F)c3)n2)cc1,-21%,?,?,?,?,-25%
O=C1CCN(S(=O)(=O)c2ccccc2)CCCN(C(=O)C2CCC2)CCN1,nt,nt,nt,nt,5%,nt
COC(=O)c1ccc(NC(=O)CC2C(=O)N(c3ccccc3)C(=O)N2C2CCCC2)cc1 (stereo unspecified),16µM*,nt,nt,?,?,nt
c1ccc(N=Nc2ccc3cccccc2-3)cc1,?,-93*,-21%,-27%,84%,-16%
Cc1ccc(S(=O)(=O)N2CC=C(C(=O)NCc3ccc(F)cc3)CC2)cc1,nt,nt,nt,nt,-11%,nt
Cc1cc(C)c2c(=O)cc(C(=O)Nc3ccc(S(=O)(=O)N(C)c4ccccc4)cc3)oc2c1,nt,nt,nt,nt,25%,nt
Cc1ccc(C(=O)N2CCc3onc(-c4cccc5ccccc45)c3C2)cc1,nt,nt,nt,nt,0%,nt
CCN1c2cc(C(=O)NCc3ccccc3Cl)ccc2C(=O)N2CCCCCC21 (stereo unspecified),nt,nt,nt,nt,2%,nt
CCCCc1c(-c2ccccc2OC)ncn1Cc1ccc(F)cc1F,nt,nt,nt,nt,2%,nt
O=C(NCc1ccc(Cl)c(Cl)c1)c1cc(C2CCCCN2C(=O)c2cccs2)on1 (stereo unspecified),21µM*,-19,-4%,15µM*,?,-23%
O=c1[nH]c(COc2ccc(Cl)cc2Cl)nc2ccccc12,4%,-13,9%,-15%,2%,-1%
COc1cccc(C2=NC(C)(CC(=O)NCc3ccccc3F)ON2C)c1 (stereo unspecified),nt,nt,nt,nt,-11%,nt
O=S(=O)(c1ccc2c(c1)OCCO2)N1CCC(n2nnc3cc(C(F)(F)F)ccc32)CC1,16µM*,-30,-18%,?,0%,-22%
CC(C)(C)c1ccc(C(=O)Nc2ccc(C(=O)OCc3cc(=O)n4ccsc4n3)cc2)cc1,21µM*,nt,nt,21µM*,-16%,nt
OC1Cc2ccccc2C12CCN(Cc1cn(-c3ccccc3)nn1)CC2 (stereo unspecified),nt,nt,nt,nt,11%,nt
Cc1ccc(-c2cc(C(=O)NCCCN3CCOCC3)c3ccc(Cl)c(C)c3n2)cc1,?,-64*,1%,?,-28%,-2%
CC(C)(C)OC(=O)N1CC=C2C(C#N)=C(N)C(C#N)(C#N)[C@H](c3cccnc3)[C@H]2C1,?,-9,0%,-27%,5%,6%
COc1ccccc1CNCCS(=O)(=O)NN1CCOCC1,-5%,-1,2%,-5%,1%,6%
Cc1cc(N2CCOCC2)n2ncc(-c3ccc(Cl)cc3)c2n1,-16%,15,9%,1%,0%,24%
CCn1c(SCC(=O)NCc2ccco2)nnc1C1CCCC1,21%,-14,12%,7%,0%,29%
CCOc1cc(CNC(=O)c2ccc(C)c(NC(=O)c3nsc4ccccc34)c2)ccc1OC,7.3µM*,nt,nt,7.3µM*,-24%,nt
COCCNC(=O)C(NC(=O)c1ccc(F)cc1)C1CCN(C(=O)c2ccccc2F)CC1 (stereo unspecified),nt,nt,nt,nt,36%,nt
